Data as given in publication PMC7862700, “An all-to-all approach to the identification of sequence-specific readers for epigenetic DNA modifications on cytosine”.

Columns and labels:
Assay in all cases: DAPPL (digital affinity profiling via proximity ligation, sequencing); 10 mM Tris-HCl pH 7.5, 50 mM NaCl, 1 mM DTT, 4% glycerol, room temperature, 30 min; GST-TFs on glutathione beads, 16-mer random dsDNA library, 0.1% formaldehyde crosslink after washing; high values mean tight binding
Details in all cases: protein: recombinant; tags: N-terminal GST; dsDNA, one strand shown
FLI1 = target: T1, FLI1 (Homo sapiens, UniProt Q01543 1-452)
T1 sequence: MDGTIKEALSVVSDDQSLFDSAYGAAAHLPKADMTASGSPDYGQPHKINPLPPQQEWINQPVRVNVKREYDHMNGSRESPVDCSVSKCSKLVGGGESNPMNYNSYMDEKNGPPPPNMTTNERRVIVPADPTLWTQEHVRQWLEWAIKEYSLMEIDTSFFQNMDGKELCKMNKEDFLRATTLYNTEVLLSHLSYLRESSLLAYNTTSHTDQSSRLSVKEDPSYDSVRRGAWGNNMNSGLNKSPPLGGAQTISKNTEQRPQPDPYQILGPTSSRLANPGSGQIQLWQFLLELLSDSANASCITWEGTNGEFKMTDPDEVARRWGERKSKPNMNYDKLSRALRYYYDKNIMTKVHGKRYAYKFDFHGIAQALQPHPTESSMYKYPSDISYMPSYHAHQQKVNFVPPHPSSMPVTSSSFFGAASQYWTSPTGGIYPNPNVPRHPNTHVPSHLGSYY
Summary of the method: (§1)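 Human transcription factors were made in yeast as GST fusions, captured on glutathione beads and barcoded with DNA. With a tag-only sample included, the pool was incubated with 200 nmole of a random double-stranded 16-mer DNA library in Tris/NaCl/DTT/glycerol buffer at room temperature for 30 min, then crosslinked with 0.1% formaldehyde after washing, ligated by proximity, amplified and sequenced. For binding signal, each hexamer's read frequency for a factor is divided by its frequency for the tag-only sample.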

ELK1 = target: T2, ELK1 (Homo sapiens, UniProt P19419 1-428)
T2 sequence: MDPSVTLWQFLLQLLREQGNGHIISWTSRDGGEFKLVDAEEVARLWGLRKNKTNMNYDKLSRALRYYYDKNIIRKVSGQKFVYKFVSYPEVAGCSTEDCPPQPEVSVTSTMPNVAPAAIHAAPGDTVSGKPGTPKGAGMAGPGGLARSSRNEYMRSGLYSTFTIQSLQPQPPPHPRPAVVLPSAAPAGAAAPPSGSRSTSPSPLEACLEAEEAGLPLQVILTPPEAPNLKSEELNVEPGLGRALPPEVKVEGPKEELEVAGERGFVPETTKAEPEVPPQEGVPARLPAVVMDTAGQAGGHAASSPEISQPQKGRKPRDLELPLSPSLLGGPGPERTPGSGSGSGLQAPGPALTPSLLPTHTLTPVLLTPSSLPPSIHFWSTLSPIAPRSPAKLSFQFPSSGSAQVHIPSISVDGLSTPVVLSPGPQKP
Summary of the method: as §1

GABPA = target: T3, GABPA (Homo sapiens, UniProt Q06546 1-454)
T3 sequence: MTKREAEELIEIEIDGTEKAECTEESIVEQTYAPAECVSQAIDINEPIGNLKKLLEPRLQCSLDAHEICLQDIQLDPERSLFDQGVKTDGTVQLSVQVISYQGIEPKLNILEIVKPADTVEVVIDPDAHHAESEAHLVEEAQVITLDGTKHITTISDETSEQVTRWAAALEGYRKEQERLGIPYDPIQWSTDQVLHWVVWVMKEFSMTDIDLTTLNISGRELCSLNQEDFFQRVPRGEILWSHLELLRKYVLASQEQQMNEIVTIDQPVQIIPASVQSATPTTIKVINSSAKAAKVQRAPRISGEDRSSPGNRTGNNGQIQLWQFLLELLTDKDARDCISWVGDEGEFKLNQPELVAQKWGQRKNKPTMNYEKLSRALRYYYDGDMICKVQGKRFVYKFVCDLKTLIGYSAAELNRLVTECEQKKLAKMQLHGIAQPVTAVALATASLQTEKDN
Summary of the method: as §1

ERG = target: T4, ERG (Homo sapiens, UniProt P11308 1-479)
T4 sequence: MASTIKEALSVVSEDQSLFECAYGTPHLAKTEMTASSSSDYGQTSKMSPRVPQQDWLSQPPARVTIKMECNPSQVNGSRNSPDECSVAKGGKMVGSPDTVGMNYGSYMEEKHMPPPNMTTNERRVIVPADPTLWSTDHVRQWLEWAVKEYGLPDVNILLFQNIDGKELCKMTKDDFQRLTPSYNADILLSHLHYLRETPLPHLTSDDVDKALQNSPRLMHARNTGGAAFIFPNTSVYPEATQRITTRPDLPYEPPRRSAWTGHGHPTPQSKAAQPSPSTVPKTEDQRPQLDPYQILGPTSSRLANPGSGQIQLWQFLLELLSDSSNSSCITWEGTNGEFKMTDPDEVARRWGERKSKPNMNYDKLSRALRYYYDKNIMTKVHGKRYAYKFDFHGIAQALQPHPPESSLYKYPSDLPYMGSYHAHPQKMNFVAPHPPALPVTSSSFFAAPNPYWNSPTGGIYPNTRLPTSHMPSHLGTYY
Summary of the method: as §1

ELF1 = ELF1 (Homo sapiens, UniProt P32519 1-619)
Summary of the method: as §1

EHF = target: T5, EHF (Homo sapiens, UniProt Q9NZC4 1-300)
T5 sequence: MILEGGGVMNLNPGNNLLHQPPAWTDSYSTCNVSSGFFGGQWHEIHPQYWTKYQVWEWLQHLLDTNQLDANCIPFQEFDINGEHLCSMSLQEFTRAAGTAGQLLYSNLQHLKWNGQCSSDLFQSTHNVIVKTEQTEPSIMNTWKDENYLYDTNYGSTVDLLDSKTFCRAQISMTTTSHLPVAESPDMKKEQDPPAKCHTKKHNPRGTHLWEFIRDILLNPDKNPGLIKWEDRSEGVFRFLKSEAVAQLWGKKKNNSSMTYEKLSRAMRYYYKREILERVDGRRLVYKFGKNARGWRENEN
Summary of the method: as §1

SPI1 = SPI1 (Homo sapiens, UniProt P17947 1-270)
Summary of the method: as §1

SPIB = SPIB (Homo sapiens, UniProt Q01892 1-262)
Summary of the method: as §1

ELK3 = target: T6, ELK3 (Homo sapiens, UniProt P41970 1-407)
T6 sequence: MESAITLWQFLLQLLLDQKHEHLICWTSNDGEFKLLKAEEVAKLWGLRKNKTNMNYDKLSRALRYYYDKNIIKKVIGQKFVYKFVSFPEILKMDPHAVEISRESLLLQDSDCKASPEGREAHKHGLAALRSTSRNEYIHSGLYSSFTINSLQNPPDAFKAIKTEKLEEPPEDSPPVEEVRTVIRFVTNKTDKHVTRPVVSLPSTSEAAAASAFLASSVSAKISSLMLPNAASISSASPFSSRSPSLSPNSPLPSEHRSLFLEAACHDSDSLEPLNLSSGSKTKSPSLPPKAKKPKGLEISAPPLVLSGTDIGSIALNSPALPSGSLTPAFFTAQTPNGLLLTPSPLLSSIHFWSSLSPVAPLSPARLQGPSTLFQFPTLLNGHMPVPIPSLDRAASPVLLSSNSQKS
Summary of the method: as §1

Sequence of ELF1 (P32519 whole entry): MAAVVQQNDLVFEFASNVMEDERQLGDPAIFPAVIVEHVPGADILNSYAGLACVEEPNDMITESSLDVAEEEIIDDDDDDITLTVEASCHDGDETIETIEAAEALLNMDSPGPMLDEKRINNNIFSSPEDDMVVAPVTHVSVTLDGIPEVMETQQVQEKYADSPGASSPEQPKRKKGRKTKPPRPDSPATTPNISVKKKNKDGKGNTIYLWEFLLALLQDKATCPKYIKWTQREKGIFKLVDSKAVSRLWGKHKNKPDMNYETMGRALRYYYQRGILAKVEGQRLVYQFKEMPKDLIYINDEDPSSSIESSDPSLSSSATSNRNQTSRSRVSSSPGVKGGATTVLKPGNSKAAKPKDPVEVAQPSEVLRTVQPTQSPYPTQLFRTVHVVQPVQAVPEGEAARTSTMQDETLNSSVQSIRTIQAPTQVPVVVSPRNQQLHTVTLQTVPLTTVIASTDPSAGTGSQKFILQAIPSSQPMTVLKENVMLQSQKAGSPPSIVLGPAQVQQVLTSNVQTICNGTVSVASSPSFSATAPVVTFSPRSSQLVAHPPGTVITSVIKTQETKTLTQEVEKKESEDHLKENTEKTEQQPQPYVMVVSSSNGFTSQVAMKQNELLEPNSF
Sequence of SPIB (Q01892 whole entry): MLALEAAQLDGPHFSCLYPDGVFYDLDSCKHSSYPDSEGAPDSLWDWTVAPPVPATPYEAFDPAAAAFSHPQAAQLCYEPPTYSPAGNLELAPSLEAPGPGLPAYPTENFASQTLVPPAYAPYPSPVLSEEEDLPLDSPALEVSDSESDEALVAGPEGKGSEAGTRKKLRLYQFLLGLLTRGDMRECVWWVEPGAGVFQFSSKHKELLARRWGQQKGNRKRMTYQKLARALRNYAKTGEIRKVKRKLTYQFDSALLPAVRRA

TACCGA
binding signal (FLI1): 1.26 fold enrichment (6-mer frequency, TF over GST control)
binding signal (ELK1): 1.1 fold enrichment (6-mer frequency, TF over GST control)
binding signal (GABPA): 1.13 fold enrichment (6-mer frequency, TF over GST control)
binding signal (ERG): 1.07 fold enrichment (6-mer frequency, TF over GST control)
binding signal (ELF1): 1.17 fold enrichment (6-mer frequency, TF over GST control)
binding signal (EHF): 1.1 fold enrichment (6-mer frequency, TF over GST control)
binding signal (SPI1): 1.12 fold enrichment (6-mer frequency, TF over GST control)
binding signal (SPIB): 1.16 fold enrichment (6-mer frequency, TF over GST control)
binding signal (ELK3): 1.12 fold enrichment (6-mer frequency, TF over GST control)
